GIRK2 act: activators of human GIRK2 potassium channels | G protein-activated inward rectifier potassium channel 2 (Homo sapiens), P48051 | hit rate 0.05% among 63,000 | calls only for hits at 25 µM | HEK293-GIRK2 thallium flux, Thallos fluorescence, MPD; call rule not given here
Target sequence (P48051 whole entry, looked up): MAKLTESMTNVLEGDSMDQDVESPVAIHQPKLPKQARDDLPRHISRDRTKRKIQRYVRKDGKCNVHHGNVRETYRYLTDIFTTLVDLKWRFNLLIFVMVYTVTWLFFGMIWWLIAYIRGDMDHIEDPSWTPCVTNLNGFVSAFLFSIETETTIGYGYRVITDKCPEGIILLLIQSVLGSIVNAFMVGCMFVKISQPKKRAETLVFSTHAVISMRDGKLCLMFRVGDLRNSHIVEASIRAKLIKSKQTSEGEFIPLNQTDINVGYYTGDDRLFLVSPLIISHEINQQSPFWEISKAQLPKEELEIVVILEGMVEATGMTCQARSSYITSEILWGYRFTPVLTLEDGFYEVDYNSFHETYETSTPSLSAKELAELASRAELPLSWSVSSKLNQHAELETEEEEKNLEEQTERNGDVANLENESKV
An asterisk follows results filed as active; i = inactive; + = active, no number. Shown is part of a subset that was picked to be rich in hits.

SMILES	GIRK2 act
O=C(Nc1cccc2nsnc12)c1ccc(=O)oc1	i
COc1ccc(NC(=O)c2nnn(-c3ccccc3C)c2-c2ccncc2)c(C)c1	+
Nc1nc(-c2ccc(F)cc2)c(-c2ccc3ncccc3n2)s1	i
Fc1ccccc1Cn1cccc1-c1nc(-c2ccc3c(c2)OCO3)no1	i
O=C(Nc1cc(Cl)ccc1O)c1cnn2c1OCCC2	+
CCn1c(=O)c2c(nc3n2CCN3c2cc(C)ccc2OC)n(C)c1=O	i
O=C(C(=O)N1CCN(Cc2nnnn2-c2ccc(F)cc2)CC1)c1c[nH]c2ccccc12	i
O=C(Nc1cccc(Cl)c1F)c1nnn(-c2ccccc2)c1-c1ccccn1	+
COCCN(CCOC)S(=O)(=O)CCNC(=O)c1ccc2c(c1)OCO2	i
COc1ccc(-c2noc(-c3nnn(-c4ccc(Br)cc4F)c3N)n2)cc1	i
O=C(NCc1ccc(F)c(Cl)c1)c1nnn(-c2ccccc2)c1-c1ccccn1	i
O=C(c1ccc2c(c1)OCO2)N1CCC(CSC2=NCCS2)CC1	i
Cc1ccc(SCCC(=O)Nc2sc3c(c2-c2nc4ccccc4s2)CCN(C)C3)cc1	i
COc1cc(O)c2c(c1)C(O)(CC=C(C)C)c1cc(C)cc(O)c1C2=O (configuration not stated)	i
COc1ccc(-c2nn(-c3ccccc3)cc2C2CC(c3ccco3)=NN2C(C)=O)cc1 (configuration not stated)	i
COCC(=O)Nc1cc(C)nn1-c1nc(-c2ccc(OC)c(OC)c2)cs1	i
N#Cc1ccc(Cl)cc1NC(=O)C(=O)NCC(c1cccs1)N1CCOCC1 (configuration not stated)	i
COc1ccccc1-n1nnc(C(=O)NCc2nc3ccccc3n2C)c1-c1ccccn1	i
CCn1c(=O)c2c(nc3n(-c4ccc(OC)cc4OC)c(-c4ccccc4)cn23)n(C)c1=O	i
CCCCCn1c(=O)c2ccccc2n(Cc2nc(-c3cc(OC)cc(OC)c3)no2)c1=O	i
CCn1c(=O)c2c(nc3n(-c4ccccc4OC)c(-c4ccccc4)cn23)n(C)c1=O	+
Cc1cc(NC(=O)C2c3ccccc3Oc3ccccc32)n(CCO)n1	i
CCn1c(=O)c(C(=O)NCCc2ccccc2)cc2cccnc21	i
N#Cc1ccc(Cl)cc1NC(=O)c1cnn2c1OCCC2	i
COc1ccccc1-n1nnc(C(=O)NCC2COCCO2)c1-c1ccccn1 (configuration not stated)	i
SMILES	GIRK2 act
CN1CCN(c2ncc(NC(=O)Nc3ccc(Cl)c(C(F)(F)F)c3)cn2)CC1	+
CCOC(=O)c1cn[nH]c1S(=O)(=O)N1CCN(c2ccc(C(C)=O)cc2)CC1	i
O=C(Cc1ccc(Cl)cc1)Nc1cnc(-n2cccn2)nc1	i
Cc1nc(C2CC(=O)N(c3ccc4c(c3)OCO4)C2)no1 (configuration not stated)	i
CC(c1ccccc1)n1cnc2c(cnc3nc4ccccc4n32)c1=O (configuration not stated)	i
Cc1c(C(O)=C2C(=O)C(=O)N(CCCN(C)C)C2c2ccccc2)cnn1-c1ccccc1 (configuration not stated)	i
CCOC(=O)c1cn[nH]c1S(=O)(=O)N1CCN(c2cccc(C)c2)C(C)C1 (configuration not stated)	+
CCCCOc1ccc(C(=O)N(Cc2ccco2)c2nc3ccc(S(C)(=O)=O)cc3s2)cc1	i
CCOc1ccccc1NC(=O)Cn1nc2ccc(-c3ccccc3)nn2c1=O	i
O=C(NCC(c1cccs1)N1CCOCC1)C(=O)Nc1ccc2c(c1)OCCO2 (configuration not stated)	i
COC(=O)N1CCc2ccc(Br)cc2C1C(=O)Nc1nccs1 (configuration not stated)	+
COc1ccc(N2C(=O)/C(=C/c3cc(OC)c(OC)c(OC)c3)SC2=S)cc1	i
Cc1cc(C)n(CC(=O)Nc2ccc(OCc3ccccc3)cc2)c(=O)c1C#N	i
O=C(Nc1cccc(-c2ccn[nH]2)c1)c1c[nH]c2ccccc12	i
Cc1ccccc1-n1nnc(C(=O)Nc2nccs2)c1-c1ccncc1	i
CC1C(=O)N2CCCc3cc(NC(=O)C(=O)NCC4CCN(S(C)(=O)=O)CC4)cc1c32 (configuration not stated)	i
COc1ccccc1-c1cc(C(=O)NCc2sc(-c3ccccc3Cl)nc2C)[nH]n1	i
O=C(NCC1(c2cccs2)CCCCC1)c1ccncc1	i
CSc1ccccc1NC(=O)C(=O)NCC1(CO)CC1	i
O=C1/C(=C/c2ccncc2)Oc2cc(OC(=O)C3CCCCC3)ccc21	i
COc1ccc2[nH]c3c(SCC(=O)Nc4ccc(Cl)cc4)ncnc3c2c1	i
O=C(Cn1ccc2ccccc21)NC1CCN(Cc2ccccc2)CC1	+
Cn1cccc1CN(Cc1cccs1)C(=O)NCc1ccc(F)cc1	i
COC(=O)c1c(NC(=O)c2oc3ccc(C)cc3c2C)sc(C)c1C	i
CCOC(=O)N1CCC(NC(=O)Cn2ccc3ccccc32)CC1	i
SMILES	GIRK2 act
Cc1c(C)n2c3c(=O)n(C)c(=O)n(C)c3nc2n1CCCN1CCN(c2ccccc2)CC1	i
COC(=O)N1CCc2ccc(Br)cc2C1C(=O)Nc1ccc(SC)cc1 (configuration not stated)	i
COc1cc(OC)c(NC(=O)c2nnn(-c3ccccc3C)c2-c2ccncc2)cc1Cl	+
O=C(Cc1ccccc1F)NCCCn1ncccc1=O	i
CCN(CC)c1ccc(-c2noc(CN3CCSCC3)n2)cn1	i
CCN(CC)c1ccc(-c2noc(CN3CCCCC3C)n2)cn1 (configuration not stated)	+
Cn1cc(C(=O)Nc2nc3ccc(S(C)(=O)=O)cc3s2)nn1	i
Cc1ccc(N2CCC(C(=O)Nc3cccc(Cl)c3C)CC2)nn1	i
O=C(Nc1ccc(-n2nnc(C(=O)N3CCCC3)n2)cc1)c1ccc2nsnc2c1	i
NC(=O)c1nnn(-c2ccc(NC(=O)c3ccc4nsnc4c3)cc2)n1	i
Cc1c(C(=O)N2CCN(Cc3ccccc3)CC2)cccc1[N+](=O)[O-]	i
CS(=O)(=O)c1ccc2nc(N(Cc3ccco3)C(=O)C3CCCCC3)sc2c1	+
CCOC(=O)c1c(S(=O)(=O)N2CCN(c3ccc(Cl)cc3)CC2)n[nH]c1C	i
Cc1ccc(NC(=O)C(=O)NCC(O)(c2ccccc2)C2CC2)cc1N1CCCC1=O (configuration not stated)	i
COc1ccc(C(C)NC(=O)c2nnn(-c3ccc(C)c(C)c3)c2-c2ccncc2)cc1OC (configuration not stated)	i
O=C(Cn1ccc2ccccc21)Nc1cc(N2CCN(Cc3ccccc3)CC2)ncn1	i
CSc1cccc(-n2ccc(=O)c(-c3nc(-c4ccc5c(c4)OCO5)no3)n2)c1	i
O=C(Nc1cc2ccccc2oc1=O)c1cnn2c1OCCC2	i
Cc1ccc(NC(=O)Nc2cnc(N3CCN(C)CC3)nc2)c(Cl)c1	i
COc1coc(C(=O)NCc2ccccc2)cc1=O	i
CC(C)(C)OC(=O)COc1ccc2c(=O)c(-c3ccccc3)c(C(F)(F)F)oc2c1	i
CC1C(=O)N2CCCc3cc(NC(=O)C(=O)NCC(O)(c4ccccc4)C4CC4)cc1c32 (configuration not stated)	+
CC(C)c1nccn1CC1CCN(C(=O)NCc2cccs2)CC1	i
C#CCOCC1CCN(C(=O)CCS(=O)(=O)c2ccccc2)CC1	i
CCCCc1ccc(S(=O)(=O)c2cnc(SCC(=O)NC3CCCCC3)[nH]c2=O)cc1	i
COc1ccc(NC(=O)Cn2c(N3CCOCC3)nc(C)cc2=O)cc1	i
COc1ccc(CNC(=O)CCn2cnc3c([nH]c4cc(OC)c(OC)cc43)c2=O)cc1	i
COC(=O)C(Cc1c[nH]c2ccccc12)NC(=O)c1cnn2c1OCCC2 (configuration not stated)	i

Screens: PubChem, C. David Weaver Laboratory, Vanderbilt University
